Assay results published in PubChem BioAssay (NCI).
The panel holds about 79,000 compounds, 15% with a hit somewhere; the sample as a whole holds those more often. Cut-off read from the data, not from the text of the source: active = growth inhibition above about 70%; inactive = the rest.

How the values were obtained:
[1] = NCI Yeast Anticancer Drug Screen. Data for the rad50 strain (AID 155);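 note: 0% = growth of vehicle-only cultures of the same strain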; conditions: S. cerevisiae rad50 strain growth inhibition; at 50.0 µM; stronger effect = higher value
Outline: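 Compounds were tested on a yeast strain with an engineered DNA damage repair alteration; the reported value is growth inhibition normalised to vehicle treatment.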

[2] = NCI Yeast Anticancer Drug Screen. Data for the mec2-1 strain (AID 157); conditions: S. cerevisiae mec2-1 strain, at 50.0 µM, stronger effect = higher value
Outline: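 Yeast mec2-1 mutant treated with compound. Readout: growth inhibition vs vehicle controls.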

[3] = NCI Yeast Anticancer Drug Screen. Data for the sgs1 mgt1 strain (AID 161);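 note: 0% = growth of cultures given vehicle only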; conditions: S. cerevisiae sgs1 mgt1 strain, at 50.0 µM, stronger effect = higher value
Outline: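 Read-out: growth inhibition vs vehicle controls. Cells: mutant yeast strain deficient in DNA damage repair.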

[4] = NCI Yeast Anticancer Drug Screen. Data for the cln2 rad14 strain (AID 165);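 note: 0% = growth equal to vehicle treated cultures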; conditions: S. cerevisiae cln2 rad14 strain, at 50.0 µM, stronger effect = higher value
Outline: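 cln2 rad14 yeast strain; compound exposure; growth inhibition read vs vehicle controls.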

[5] = NCI Yeast Anticancer Drug Screen. Data for the bub3 strain (AID 167); conditions: S. cerevisiae bub3 mutant strain, at 50.0 µM, stronger effect = higher value
Outline: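 Growth of a checkpoint-deficient yeast mutant is measured after compound exposure. Values represent inhibition relative to vehicle.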

[6] = NCI Yeast Anticancer Drug Screen. Data for the mlh1 rad18 strain (AID 175); conditions: S. cerevisiae mlh1 rad18 strain growth inhibition; at 50.0 µM; stronger effect = higher value
Outline: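 Yeast w/ defined DNA-repair lesions; compound exposure; growth vs vehicle controls → % inhibition.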

Measured: growth inhibition

C=C1[C@H](OCC(C)C)[C@@H](OCC(C)C)[C@@H](O)C(C)(C)/C=C/[C@H](C)C(=O)[C@@]2(O)C[C@H](C)[C@H](O)[C@@H]2[C@H]1OCC(C)C
inactive: [1] -37.9% | [2] -45% | [3] -9.85% | [4] -36.3% | [5] -12.8% | [6] -68.8%

Cn1c2ccccc2c(=O)c2c(O)cc3c(c21)C=CC1(CCCCC1)O3
inactive: [1] -4.75% | [2] 11.4% | [3] -2.25% | [4] 19.1% | [5] -5.65% | [6] 25.1%

COC1CC(OC2C(C)OC(OC3C(C)OC(OC4C(O)CC(O[C@H]5CC[C@@]6(C)C(=CC[C@]7(O)[C@@H]6C[C@@H](OC(=O)/C=C/c6ccccc6)[C@@]6(C)[C@]7(O)CC[C@@]6(O)C(C)=O)C5)OC4C)CC3OC)CC2OC)OC(C)C1O (some centres not stated)
inactive: [1] -13.4% | [2] 7.95% | [3] -8.6% | [4] 16.2% | [5] -6.75% | [6] -53.8%

COc1ccccc1NC(=O)C1=C(C)NC(C)=C(C(=O)Nc2ccccc2OC)C1c1ccccc1Cl
inactive: [1] 11.3% | [2] -4.4% | [3] 3.85% | [4] 17.9% | [5] -6.45% | [6] 23.4%

CN(C)CC(Cc1ccccc1)c1ccccc1 (configuration not stated)
inactive: [1] -19.9% | [2] -10.9% | [3] -18.6% | [4] 7.6% | [5] -5.4% | [6] -17.6%

CC1CCc2c(nc(C#N)c(=N)n2O)C1 (configuration not stated)
inactive: [1] 8.25% | [2] -3.2% | [3] 6.8% | [4] -40.2% | [5] -12.2% | [6] -6.75%

CN(C)c1nc(Oc2nc(N(C)C)nc(N(C)C)n2)nc(N(C)C)n1
inactive: [1] -21.8% | [2] -26.6% | [3] -30.9% | [4] -8.5% | [5] -21.4% | [6] -31.9%

COc1cc(CCCOC(=O)/C=C/c2ccc(O)c(O)c2)cc(O)c1O
inactive: [1] 19.1% | [2] -18.3% | [3] 1.05% | [4] -17.4% | [5] -0.8% | [6] -72.4%

[O-][n+]1cscc1-c1nc2ccccc2[nH]1
inactive: [1] 7.45% | [2] -13.2% | [3] -2.95% | [4] 10.2% | [5] -7.8% | [6] -7.5%

Cc1ccc(S(=O)(=O)N/N=C2/C(=N/NS(=O)(=O)c3ccc(C)cc3)c3cccc4cccc2c34)cc1
inactive: [1] 50% | [2] 11.4% | [3] 36.7% | [4] 8.3% | [5] 14.8% | [6] 11.3%

COc1ccccc1N=NC1=C2Nc3ccccc3N=C1N(c1ccccc1OC)C(=S)N2c1ccccc1C
inactive: [1] -10.3% | [2] -11.3% | [3] -16.4% | [4] -11.5% | [5] -2.95% | [6] -30.4%

CCOC(=O)/C(C)=C(/C)Nc1ccccc1
inactive: [1] 1.45% | [2] 3.8% | [3] -1.25% | [4] -28.9% | [5] -10.1% | [6] 2.7%

COc1ccc2c(c1)Sc1c(Cl)c3c(c(Cl)c1=N2)Sc1cc(OC)ccc1N=3
inactive: [1] 19.5% | [2] -4.75% | [3] 0.7% | [4] 21.7% | [5] -2.2% | [6] 13.9%

COc1cc(/C=N/N2CN(C(C)C(=O)O)B(NCCC(C)C)N=C2N)cc(OC)c1 (configuration not stated)
inactive: [1] 0.85% | [2] -10.4% | [3] 22% | [4] -3.7% | [5] 23.6% | [6] -6%

O=C(O)/C=C/c1ccc(OCc2ccccc2)c(OCc2ccccc2)c1
inactive: [1] 0.7% | [2] -11.7% | [3] 7.15% | [4] -10.9% | [5] -8.85% | [6] -6.9%

CCOC(=O)CCC(Cl)(Cl)Cl
inactive: [1] 14% | [2] -9.95% | [3] -1.45% | [4] -39% | [5] -7.85% | [6] 9.2%

C=C=CON1CCCCC1
inactive: [1] -16% | [2] 14.9% | [3] -24.9% | [4] -5% | [5] -12.7% | [6] -0.6%

CCCC1OCC(O)C(C(O)C(=O)CN(Cc2ccccc2)Cc2ccccc2)O1 (configuration not stated)
inactive: [1] 0.1% | [2] 1.35% | [3] 1.55% | [4] -9.5% | [5] -3.8% | [6] 3.75%

CCCCCCCCCCCCCCCCCC(=O)[O][Al][O]C(C)C
inactive: [1] -38.1% | [2] -35% | [3] -10.8% | [4] 4.55% | [5] -19.5% | [6] -14.9%

O=[N+]([O-])c1cccc(S(=O)(=O)O)c1 (tested in a mixture with another compound)
inactive: [1] 15.3% | [2] -3.65% | [3] -0.1% | [4] -33.6% | [5] -2.2% | [6] -4.95%

O=[N+]([O-])c1ccc(/C=C/c2cc(N(CCO)CCO)c3ccccc3n2)cc1
inactive: [1] 8.35% | [2] -1.05% | [3] -31.2% | [4] -11.1% | [5] -0.4% | [6] -2.95%

CC12CCC(c3cn[nH]c31)C2(C)C (configuration not stated)
inactive: [1] 16.1% | [2] 20.8% | [3] 19.9% | [4] -6.6% | [5] -0.35% | [6] 0.7%

CCCCCCCCCCCCCCCCCC(=O)OC(C(O)C=O)C(O)C(O)CO (configuration not stated)
inactive: [1] 12.6% | [2] 16.3% | [3] 22.2% | [4] 23.9% | [5] -5.55% | [6] 45.8%

C[N+](C)(N)Cc1csc(-c2ccc(Cl)cc2)n1
inactive: [1] -31.3% | [2] -39.3% | [3] -12.7% | [4] -8.1% | [5] -24.6% | [6] -10.5%

CCN1C2=NCCN2C(=O)c2ccccc21
inactive: [1] -0.8% | [2] -11.2% | [3] 15.9% | [4] 15.1% | [5] 8.25% | [6] 13.4%

O=C(CC(C(=O)c1ccc(F)cc1)c1ccsc1)c1cccs1 (configuration not stated)
inactive: [1] 13.8% | [2] 2.3% | [3] 26.8% | [4] 16.5% | [5] 8.5% | [6] 3%

NC(=O)C(N)Cc1ccc(OCc2ccccc2)c(OCc2ccccc2)c1 (configuration not stated)
inactive: [1] 1.4% | [2] 3.35% | [3] 7.3% | [4] -12.8% | [5] 2.45% | [6] 26.2%

C[N+](C)(C)c1ccc2ccccc2n1
inactive: [1] -9.15% | [2] -1.6% | [3] -19.9% | [4] 1.15% | [5] -8.7% | [6] -2.7%

C=C(C)COC(=O)COc1ccc(Cl)cc1
inactive: [1] 1.05% | [2] -32.7% | [3] -3.5% | [4] 0.45% | [5] 3.5% | [6] 5.45%

CN(C)c1ccc([Si](c2ccc(N(C)C)cc2)c2ccc(N(C)C)cc2)cc1
inactive: [1] -18.5% | [2] 3.65% | [3] -19.1% | [4] -28.8% | [5] -1.1% | [6] 23.4%

CCN(CC)CCC(O)(c1cccc(Cl)c1)C1CCCCC1 (configuration not stated)
inactive: [1] -1.4% | [2] -6.25% | [3] -3.1% | [4] -68% | [5] -7.95% | [6] -7.25%

c1ccc2c(c1)Cc1ccccc1-2
inactive: [1] 1.5% | [2] -17.2% | [3] -10.6% | [4] -19.5% | [5] -20.9% | [6] -19.1%

CSc1nc(SC)c2nc(SC)n(-c3ccccc3)c2n1
inactive: [1] -2.7% | [2] -16.1% | [3] 7.85% | [4] -10.3% | [5] 3.85% | [6] -2.75%

COC(=O)c1c2c(cc3c1CC1(Cc4ccccc4C1)C3)CCC2
inactive: [1] 1.15% | [2] 11.6% | [3] 17% | [4] 0.6% | [5] 2.6% | [6] 18.6%

O=C1c2cc(Cl)ccc2-c2cc(Cl)c(Cl)cc21
inactive: [1] -0.8% | [2] -2.05% | [3] 10.4% | [4] -29.9% | [5] -3.45% | [6] 26.6%

CC(C)(C)S(=O)(=O)CCCCl
inactive: [1] 12.8% | [2] -13.9% | [3] -1.65% | [4] -8.5% | [5] 13.2% | [6] 13.5%

CCOC(=O)c1oc2ccc(OC)c3c2c1CCC3
inactive: [1] 2.8% | [2] -1% | [3] 6.3% | [4] 15.4% | [5] 11.6% | [6] 19.6%
